From PubChem
Only some compounds are listed: those with a hit (about 11% of all), similar ones and a draw of the others.
PNC inhibitor = High Content Assay for Compounds that inhibit the Assembly of the Perinucleolar Compartment; AID 2417, 2010; PC3M PTB-GFP, PNC prevalence imaging, 16 h; hits give low values; 140,000 tested, 3.1% active; activity change (PNC), negative = inhibition, % at 10 µM;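 active means readout at or below -70, meaning at least 70% loss of cells showing the perinucleolar compartment, a nuclear body marking cancer cells; inconclusive means readout between -30 and a set limit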;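 further: plate controls were DMSO wells for no effect and camptothecin positive control wells for full effect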
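PC3M cells stably expressing PTB-GFP, 750–1000 cells/well, treated 16 h at 37 °C with compound (23 nl of library stock), in duplicate. After paraformaldehyde fixation and Hoechst stain, imaged at 20x; PNC prevalence scored by image analysis.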
ALDH1A1 inh = qHTS Assay for Inhibitors of Aldehyde Dehydrogenase 1 (ALDH1A1). Aldehyde dehydrogenase 1A1 (Homo sapiens), P00352. Purified ALDH1A1, NADH fluorescence, propionaldehyde substrate. Potency, µM (series often up to 75.3 µM), for the others: at the top dose activity, negative = inhibition, hits mostly inhibitors. 220,000 tested, 7.3% active. AID 1030, 2008;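 further: potency means the concentration at half of the fitted maximal effect; plate controls were no enzyme wells and a reference inhibitor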
Target sequence (P00352 whole entry, looked up): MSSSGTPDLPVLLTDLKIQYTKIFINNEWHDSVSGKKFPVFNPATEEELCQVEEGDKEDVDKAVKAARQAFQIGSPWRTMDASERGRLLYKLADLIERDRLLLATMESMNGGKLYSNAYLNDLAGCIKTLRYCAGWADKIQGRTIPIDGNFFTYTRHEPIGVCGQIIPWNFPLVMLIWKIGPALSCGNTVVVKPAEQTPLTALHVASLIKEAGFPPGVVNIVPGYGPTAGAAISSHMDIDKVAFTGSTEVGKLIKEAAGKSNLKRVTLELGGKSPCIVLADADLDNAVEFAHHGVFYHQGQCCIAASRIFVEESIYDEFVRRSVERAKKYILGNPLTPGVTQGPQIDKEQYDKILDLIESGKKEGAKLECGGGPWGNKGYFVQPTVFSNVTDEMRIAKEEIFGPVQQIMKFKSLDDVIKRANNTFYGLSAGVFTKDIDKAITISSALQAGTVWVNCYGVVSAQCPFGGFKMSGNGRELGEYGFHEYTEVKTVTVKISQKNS
HPGD block = qHTS Assay for Inhibitors of HPGD (15-Hydroxyprostaglandin Dehydrogenase); purified HPGD, NADH fluorescence kinetic, PGE2 substrate; 15-hydroxyprostaglandin dehydrogenase [NAD(+)] (Homo sapiens), P15428; 150,000 tested, 4.3% active; AID 894, 2007; Potency, µM, without a hit: top-dose activity change, negative = inhibition, hits mostly inhibitors; further: potency means the concentration at half of the fitted maximal effect
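20 nM HPGD preincubated 15 min at room temperature with compound in 50 mM Tris-HCl pH 8, 0.01% Tween 20. Started with 1 mM NAD+ and 30 uM prostaglandin E2; NADH fluorescence (360/450 nm) read 5 times over 30-s intervals, last minus first.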
An asterisk follows results filed as active; ? = inconclusive; . = no result shown; ! = a repeat was not active; [ ] = dose if it differs, or a comment. Unless noted, the call rests on the fitted dose curve; in most records, active means well fitted inhibition curve with a large enough effect (not every such curve was filed as active); inconclusive means small, poorly fitted or top-dose-only effect, or another doubt; inactive means no such curve, though single readings can be large or run the other way. Unless noted, on the % scale 0 is the no-effect control and ±100 the full control effect.

SMILES	PNC inhibitor	ALDH1A1 inh	HPGD block
Cc1ccc(C)c(S(=O)(=O)N/N=C/c2cccnc2)c1	-11	8.9µM*	-10%
O=C(COc1ccccc1)NCc1cccs1	?	0%	-26%
CCOCc1nnc(NC(=O)c2cc(OC)cc(OC)c2)s1	.	-8%	.
Cc1cc(C)nc(SCC(=O)Nc2ccc(N3CCOCC3)c(Cl)c2)n1	13	22µM*	-7%
COC(=O)CNC(=O)c1cccc(-c2ccc(OC)cc2)c1	.	-5%	.
O=S(=O)(c1ccccc1)c1nc(-c2ccco2)oc1NCCCn1ccnc1	-24	25µM*	-23%
O=C(NCCN1CCOCC1)c1ccc(=O)oc1	-127*	-5%	-24%
O=C1CNC(=O)/C1=C\c1ccc(O)cc1	12	?	-21%
CC(C)=NOC[C@@H](O)[C@@H]1O[C@@H]2OC(C)(C)O[C@@H]2[C@H]1O	.	9%[13.5 µM]	.
Cc1ccc(-n2cc(CN3CCN(Cc4nccn4C)CC3)c(-c3ccc(F)cc3)n2)cc1	.	25µM*	.
O=C(CSc1nnc(-c2c[nH]c3ccccc23)o1)c1ccc(-c2ccccc2)cc1	-10	25%	-29%
NCC[C@H](O)C(=O)N[C@H]1C[C@@H](N)[C@@H](O[C@H]2O[C@@H](CN)[C@@H](O)[C@@H](O)[C@@H]2O)[C@@H](O)[C@@H]1O[C@H]1O[C@@H](CO)[C@@H](O)[C@@H](N)[C@@H]1O	.	8%[20.9 µM]	4%
CN1CCN(c2nc3nonc3nc2N2CCN(C)CC2)CC1	59	3%	-14%
Cc1[nH]ccc(=O)c1OCc1c(F)cccc1Cl	.	15%	.
COc1ccc(-c2nc3cc(NC(=O)Cc4ccc(OC)c(OC)c4)ccc3o2)cc1	9	?	?
CSc1ccccc1C(=O)NCc1cccnc1	.	7%	.
CCCCC(=O)Nc1cccc(NC(=S)NC(C)=O)c1	-7	-5%	-5%
O=C(COc1cccc(NC(=O)c2cccs2)c1)c1ccc(F)cc1	32	0%	16µM*
CC(=O)c1ccc(N2C(=O)[C@@H]3C(C(=O)CCN4C(=O)c5ccccc5C4=O)=NN[C@@H]3C2=O)cc1	-108*	-8%	-23%
O=C(NN=C1CCN(Cc2ccccc2)CC1)C(O)c1ccccc1 (stereo unspecified)	72	-5%	-1%
S=C(Nc1ccccc1)Nn1cnnc1	0	6.3µM*	14µM*
O=C(c1ccco1)N1CCN(C(=O)C2CCN(S(=O)(=O)c3cccs3)CC2)CC1	-19	-5%	.
CCn1c(=O)c2c(nc(SCC(=O)NCC3CCCO3)n2C)n(C)c1=O (stereo unspecified)	18	4%	-10%
O=C1CCCC2=C1C1(CCCCC1)N=C(Nc1nc3ccccc3s1)N2	31	13%	?
O=C(O)[C@H]1CN[C@H](C(=O)O)C1	.	-6%	-5%
SMILES	PNC inhibitor	ALDH1A1 inh	HPGD block
Cc1ccc(N=Nc2c(O)c(S(=O)(=O)O)cc3cc(S(=O)(=O)O)ccc23)c(C)c1	.	?	-8%
Cc1cc(C)c2nc(Cl)c(CN(Cc3ccco3)C(=O)Nc3ccccc3C)cc2c1	-90*	?	?
CC(N)(Cc1ccc(O)cc1)C(=O)O (stereo unspecified)	.	-6%	-24%
Cn1cc(S(=O)(=O)NCc2ccco2)c(=O)n(C)c1=O	8	-2%	-1%
CN(C)c1ccc(/C=C/C(=O)c2ccccc2)cc1[N+](=O)[O-]	-28	?	14µM*
COc1ccc(OC)c(N(CC(=O)Nc2cccnc2)S(=O)(=O)c2ccccc2)c1	5	-8%	7.9µM*
COc1ccc(C(NC(=O)c2ccc(F)cc2)c2ccccc2)cc1 (stereo unspecified)	4	22µM*	.
CC1(C)S[C@@H]2[C@H](NC(=O)[C@@H](NC(=O)N3CCNC3=O)c3ccccc3)C(=O)N2[C@H]1C(=O)O	.	-11%[20.9 µM]	-2%
O=c1cc(C23CC4CC(CC(C4)C2)C3)[nH][nH]1	-2	-7%	-7%
COc1cccc2c3c(c(=O)[nH]c12)CCC(C)(C)O3	-16	5%	16µM*
COc1cccc(N2C(=O)C3C(C2=O)C2C=CC3C23CC3)c1 (stereo unspecified)	?	3%	-19%
CC(C)CCn1nnnc1CN1CCN(c2ccccc2)CC1	.	3%	.
CCOC(=O)C1CCCN(C2CC(=O)N(c3ccc(N4C(=O)CC(N5CCCC(C(=O)OCC)C5)C4=O)cc3)C2=O)C1 (stereo unspecified)	.	3.2µM*	.
CCOc1cc(NC(=S)Nc2cccc(OC)c2)c(OCC)cc1NC(=O)c1ccc(C)cc1	14	?	-18%
CC1(C)C(=O)CC[C@@]2(C)C1CC(O)[C@@]1(C)C3=CC(=O)OC(c4ccoc4)[C@]3(C)CCC21 (stereo partly specified)	.	-9%	-7%
CCCC(=O)Nc1ccc(Cl)c(NC(=O)c2cccnc2Cl)c1	22	-9%	-16%
Cc1ccc(-c2nnc(SCC#N)n2N)cc1	-83*	-9%	?
CCCSc1nnc(NC(=O)Nc2ccccc2)s1	-11	0%	1%
Cc1[nH]c2ccccc2c1N=Nc1ccc(F)cc1	.	3%	.
Cc1ccc(-c2n[nH]c(=S)c3ccccc23)cc1	.	0.35µM*	.
CCC(C)NC(=O)CSc1ncccc1C(=O)O (stereo unspecified)	?	8%	-11%
Cc1ccccc1S(=O)(=O)Cc1ccc(C(=O)NC(C)c2ccc3c(c2)OCCO3)o1 (stereo unspecified)	1	14µM*	-20%
CC(=O)c1ccc(NC(=S)NNC(=O)c2ccncc2)cc1	52	?	-22%
COc1ccccc1C(=O)N/C(=N/c1nc(C)cc(C)n1)Nc1ccccc1	.	11%	.
CCCCCCCC(=O)OC[C@H](CO)OC(=O)CCCCCCC	.	-6%	-9%
SMILES	PNC inhibitor	ALDH1A1 inh	HPGD block
CCOC(=O)c1c(-c2ccccc2)oc2ccc(OCC)cc12	27	?	?
O=c1oc2ccccc2c(N2CCCC2)c1CN1CCCC1	?	14µM*	-26%
O=C(Nc1cccc(Cl)c1)Nc1ccccc1-n1ccnc1	.	-11%	.
COc1ccc(-n2nnnc2SCC(=O)Nc2cccc(C)n2)cc1OC	-8	-2%	-17%
CCN(CC)S(=O)(=O)c1cccc(C(=O)N[C@H](C(=O)NCc2ccc(Cl)cc2)C(C)C)c1	-29	-2%	-10%
O=c1[nH]c2cc([N+](=O)[O-])c([N+](=O)[O-])cc2[nH]c1=O	.	1%	32µM*!
COc1ccc(CCNS(=O)(=O)c2ccc(C3CNC(=O)C3)cc2)cc1OC (stereo unspecified)	-119*	-11%	-12%
COc1ccc(NC(=S)Nc2ccc(OCc3ccccc3)cc2)c(OC)c1	28	10µM*	-24%
Cc1cccc(OCCOc2ccccc2C=C(C#N)C#N)c1	32	7.1µM*	-5%
COC(=O)Nc1ccc(S(=O)(=O)Nc2ccc(C)cc2)cc1	2	2%	-4%
